Among the test systems are SK-MEL-2 melanoma; EKVX NSCLC; SN12C renal; UO-31 renal; TK-10 renal; ACHN renal; CAKI-1 renal; A498 renal; MOLT-4 leukemia; SR leukemia; RPMI-8226 leukemia; OVCAR-8 ovarian; OVCAR-5 ovarian; OVCAR-4 ovarian; SK-OV-3 ovarian; IGROV1 ovarian; OVCAR-3 ovarian; HS 578T breast; NCI/ADR-RES ovarian.
Holding throughout (experiment): NCI-60 one-dose screen, 48 h (100 = growth as untreated, 0 = no growth, -100 = all killed)
Details in all cases: 10 µM unless noted

About 83,000 compounds went through this panel and 20% of them were active in at least one assay; those are over-represented in the sample as a whole.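 Percent growth is the endpoint: 0 to 100 indicates growth inhibition (40 means 60% inhibition), 0 means no net growth, and negative values indicate cell death.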 Unmarked numbers belong to inactive results. Activity calls are given as the source filed them. The calls were made as follows: active = growth percent below 10; inactive = the rest.

Turning to `O=C(/C=C/c1ccco1)c1ccc(Nc2nc(Nc3ccc(F)cc3)nc(Nc3ccc(Cl)cc3)n2)cc1`, the growth in the assay with SK-MEL-2 melanoma is 59.4%; with EKVX NSCLC, 75.5%; in the assay with SN12C renal, 81.1%; in the assay with UO-31 renal, 85.3%; with TK-10 renal it was 84%; with ACHN renal, 89.1%. The growth with CAKI-1 renal was 80%; in the assay with A498 renal, 30.8%; with MOLT-4 leukemia, -99.1% (active); in the assay with SR leukemia, 0.269% (active); in the assay with RPMI-8226 leukemia it was 23.6%; in the assay on OVCAR-8 ovarian, 87.9%. In addition, the growth in the assay on OVCAR-5 ovarian was 64.9%; in the assay on OVCAR-4 ovarian, 78.4%; in the assay with SK-OV-3 ovarian, 95.4%; in the assay with IGROV1 ovarian, 61.7%; with OVCAR-3 ovarian, 75%; in the assay with HS 578T breast, 81.5%. In addition, in the assay with NCI/ADR-RES ovarian, the growth is 67.3%.
Take `C[C@H](NC(=O)[C@@H]1CSSC[C@@H](NC(=O)c2nc3ccccc3cc2O)C(=O)NCC(=O)N1C)c1ccccc1`: the growth is 62.2% in the assay with SK-MEL-2 melanoma; 42% in the assay with EKVX NSCLC; -17.7% (active) in the assay with SN12C renal; 63.8% in the assay on UO-31 renal; 59.9% with TK-10 renal; 44.7% with ACHN renal. Moreover, the growth in the assay with CAKI-1 renal was 83.2%; with A498 renal, 112%; with MOLT-4 leukemia, -8.45% (active); in the assay on SR leukemia, -17.5% (active); with RPMI-8226 leukemia, 22.6%; with OVCAR-8 ovarian, 26.3%. For the same compound, the growth in the assay on OVCAR-5 ovarian is 45.6%; in the assay with OVCAR-4 ovarian it was 94.3%; in the assay on SK-OV-3 ovarian it was 71.7%; with IGROV1 ovarian, 71.6%; with OVCAR-3 ovarian, -51.4% (active); with HS 578T breast, 33%. In addition, the growth in the assay with NCI/ADR-RES ovarian was 91.5%.
Take `O=Cc1c[nH]c2ccc(-c3csc4ccccc34)cc12`: the growth with SK-MEL-2 melanoma was 110%; in the assay with EKVX NSCLC, 55.9%; in the assay on SN12C renal it was 75.2%; in the assay on UO-31 renal it was 42.9%; with TK-10 renal it was 60.6%; with ACHN renal, 63.7%. Besides, the growth in the assay with CAKI-1 renal was 39.7%; in the assay on A498 renal, 43.5%; with MOLT-4 leukemia, 15.7%; in the assay on SR leukemia, 6.86% (active); in the assay with RPMI-8226 leukemia, 27.8%; in the assay with OVCAR-8 ovarian it was 27.6%. The growth in the assay with OVCAR-5 ovarian was 86.3%; in the assay with OVCAR-4 ovarian it was 94.2%; with SK-OV-3 ovarian it was 49.4%; in the assay on IGROV1 ovarian, 20.5%; in the assay with OVCAR-3 ovarian it was 23.8%; in the assay on HS 578T breast it was 40.4%. Moreover, the growth in the assay with NCI/ADR-RES ovarian was 12.3%.
For the compound `O=C(N/N=C/c1ccncc1)c1ccc(C(F)(F)F)nc1Nc1cccc(C(F)(F)F)c1`, the growth in the assay with SK-MEL-2 melanoma was -10.9% (active); in the assay on EKVX NSCLC it was 18.4%; in the assay on SN12C renal, 37.7%; in the assay with UO-31 renal, 8.19% (active); in the assay on TK-10 renal it was 16.8%; in the assay on ACHN renal, 17.1%. In addition, the growth was 6.02% (active) in the assay with CAKI-1 renal; 35.3% in the assay on A498 renal; 6.05% (active) in the assay with MOLT-4 leukemia; 2.02% (active) in the assay on SR leukemia; -64.1% (active) in the assay with RPMI-8226 leukemia; -4.88% (active) in the assay on OVCAR-8 ovarian. Moreover, the growth is 24.7% in the assay on OVCAR-5 ovarian; -0.699% (active) in the assay on OVCAR-4 ovarian; 32.1% in the assay with SK-OV-3 ovarian; -35.9% (active) in the assay on IGROV1 ovarian; 1.03% (active) in the assay on OVCAR-3 ovarian; 44.4% with HS 578T breast. Besides, the growth with NCI/ADR-RES ovarian is -10.7% (active).
With `NNC(=O)c1nc(N)n(-c2ccc(S(N)(=O)=O)cc2)n1`, the growth in the assay on SK-MEL-2 melanoma was 107%; in the assay on EKVX NSCLC, 98.2%; in the assay on SN12C renal, 97.6%; in the assay with UO-31 renal, 76.2%; in the assay with TK-10 renal, 104%; in the assay with ACHN renal, 100%. Moreover, the growth was 88% in the assay with CAKI-1 renal; 103% with A498 renal; 105% in the assay on MOLT-4 leukemia; 88.5% in the assay on SR leukemia; 91.4% in the assay on RPMI-8226 leukemia; 96.2% in the assay on OVCAR-8 ovarian. The growth with OVCAR-5 ovarian is 101%; with OVCAR-4 ovarian it was 100%; with SK-OV-3 ovarian, 94.7%; in the assay on IGROV1 ovarian it was 103%; with OVCAR-3 ovarian, 89.2%; in the assay with HS 578T breast it was 94.5%. The growth with NCI/ADR-RES ovarian is 100%.
Consider `COc1cccc(Nc2nccc(Nc3ccc4[nH]ncc4c3)n2)c1`, for which the growth in the assay with SK-MEL-2 melanoma is -37% (active); with EKVX NSCLC, 34%; in the assay with SN12C renal, 20.2%; with UO-31 renal it was -62.1% (active); with TK-10 renal it was -77.7% (active); in the assay on ACHN renal, -3.17% (active). Besides, the growth with CAKI-1 renal is -30.8% (active); in the assay with A498 renal, 12.7%; in the assay with MOLT-4 leukemia, -32.4% (active); in the assay with SR leukemia it was -11.5% (active); in the assay with RPMI-8226 leukemia, -39.6% (active); in the assay with OVCAR-8 ovarian, -80.5% (active). In addition, the growth in the assay on OVCAR-5 ovarian was 32.9%; with OVCAR-4 ovarian it was -59.6% (active); in the assay on SK-OV-3 ovarian, 15.3%; in the assay with IGROV1 ovarian, -24.2% (active); in the assay with OVCAR-3 ovarian, -61.5% (active); with HS 578T breast, 23.9%. Besides, in the assay with NCI/ADR-RES ovarian, the growth was -11.4% (active).
For `O=C1CC(N2C(=O)/C(=C/C(Cl)=C\c3ccc([N+](=O)[O-])cc3)SC2=S)C(=O)N1c1ccc(O)cc1` (centres undefined), the growth in the assay on SK-MEL-2 melanoma was -9.67% (active); in the assay with EKVX NSCLC, -2.89% (active); in the assay with SN12C renal, -8.4% (active); with UO-31 renal, -75.2% (active); in the assay on TK-10 renal it was -1.39% (active); with ACHN renal it was -71.4% (active). In addition, the growth in the assay with CAKI-1 renal is 7.93% (active); with A498 renal it was -26.8% (active); in the assay with MOLT-4 leukemia it was 2.92% (active); in the assay with SR leukemia, -13.4% (active); with RPMI-8226 leukemia it was -15.1% (active); in the assay with OVCAR-8 ovarian, 11.6%. In addition, the growth in the assay with OVCAR-5 ovarian was -56.5% (active); with OVCAR-4 ovarian it was 14.1%; in the assay with SK-OV-3 ovarian, 33.5%; in the assay with IGROV1 ovarian, -45.8% (active); with OVCAR-3 ovarian, -16.4% (active); in the assay with HS 578T breast it was 15.5%. Further, the growth in the assay on NCI/ADR-RES ovarian was 3.58% (active).
In the case of `COc1ccc(C2=Nc3c(N)ncnc3NC(c3ccc4c(c3)OCO4)C2)cc1` (centres undefined), the growth was 57.6% with SK-MEL-2 melanoma; 82.1% with EKVX NSCLC; 102% with SN12C renal; 79.4% with UO-31 renal; 107% in the assay with TK-10 renal; 83.6% in the assay with ACHN renal. In addition, the growth was 90% in the assay with CAKI-1 renal; 97.5% with A498 renal; 105% in the assay on MOLT-4 leukemia; 96.5% with SR leukemia; 61.5% with RPMI-8226 leukemia; 103% in the assay with OVCAR-8 ovarian. Moreover, the growth in the assay with OVCAR-5 ovarian was 72.9%; in the assay on OVCAR-4 ovarian, 95%; in the assay with SK-OV-3 ovarian, 97.5%; with IGROV1 ovarian, 37%; with OVCAR-3 ovarian, 100%; with HS 578T breast it was 87.7%. The growth in the assay on NCI/ADR-RES ovarian was 75.7%.
Consider `C=CCOC1=CC(=O)c2ccccc2C1=O`, for which the growth with SK-MEL-2 melanoma is 60.5%; in the assay on EKVX NSCLC, 116%; with SN12C renal it was 82.9%; with UO-31 renal it was 74.2%; in the assay with TK-10 renal, 113%; in the assay with ACHN renal it was 83%. The growth with CAKI-1 renal is 101%; with A498 renal, 74.6%; in the assay with MOLT-4 leukemia, 65.8%; in the assay with SR leukemia it was 9.62% (active); in the assay on RPMI-8226 leukemia, 92.7%; in the assay on OVCAR-8 ovarian, 57.2%. In addition, the growth in the assay with OVCAR-5 ovarian is 110%; in the assay on OVCAR-4 ovarian it was 42.1%; in the assay on SK-OV-3 ovarian, 109%; with IGROV1 ovarian, 85.5%; with OVCAR-3 ovarian, -13.4% (active); in the assay with HS 578T breast, 81.7%. In the assay on NCI/ADR-RES ovarian, the growth is 60.1%.
As to `C=C1C(=O)O[C@H]2[C@H]1CC/C(COC(=O)C(=O)c1c[nH]c3ccccc13)=C\CC[C@@]1(C)O[C@@H]21`, the growth with SK-MEL-2 melanoma was -57.5% (active); with EKVX NSCLC, 48.2%; in the assay on SN12C renal, -46.7% (active); in the assay on UO-31 renal, -93.3% (active); in the assay with TK-10 renal, -32.3% (active); with ACHN renal it was -36% (active). The growth was -33.8% (active) in the assay on CAKI-1 renal; -17.9% (active) in the assay with A498 renal; -24.6% (active) in the assay with MOLT-4 leukemia; 1.82% (active) in the assay with SR leukemia; -29.8% (active) in the assay with RPMI-8226 leukemia; -6.78% (active) in the assay with OVCAR-8 ovarian. The growth in the assay with OVCAR-5 ovarian is -5.59% (active); with OVCAR-4 ovarian it was 17.9%; in the assay on SK-OV-3 ovarian it was 85.1%; with IGROV1 ovarian, -69.8% (active); in the assay with OVCAR-3 ovarian it was -82.2% (active); with HS 578T breast it was 10.7%. In addition, in the assay on NCI/ADR-RES ovarian, the growth was 17.9%.
Regarding `Cc1cc(Cl)ccc1Nc1nc(C(F)(F)F)ccc1C(=O)N/N=C/c1ccc(N(C)C)cc1`, the growth with SK-MEL-2 melanoma is -6.44% (active); in the assay on EKVX NSCLC, 26.3%; in the assay with SN12C renal it was 57.7%; in the assay on UO-31 renal, 22.7%; with TK-10 renal, 25.8%; in the assay with ACHN renal it was 24.6%. Besides, the growth in the assay on CAKI-1 renal was 22.6%; with A498 renal, 34.7%; in the assay on MOLT-4 leukemia, 12.8%; with SR leukemia, 17.4%; in the assay on RPMI-8226 leukemia it was -26.1% (active); in the assay on OVCAR-8 ovarian, 18.7%. Besides, the growth in the assay with OVCAR-5 ovarian is 43.2%; in the assay on OVCAR-4 ovarian, 16%; in the assay on SK-OV-3 ovarian, 42.3%; in the assay with IGROV1 ovarian it was 21%; in the assay on OVCAR-3 ovarian, 22.5%; in the assay with HS 578T breast it was 39.4%. In addition, the growth in the assay with NCI/ADR-RES ovarian is 16.1%.

Source of the values: PubChem BioAssay (NCI).
